The whole screen tested about 16,000 compounds, of which about 4,000 (25%) were called active. Inconclusive results (about 26%) are left out. These entries were drawn from the full list. Unmarked numbers belong to inactive results. Calls come from the whole dose curve; as a rule, active = well fitted curve in the direction sought with a large enough effect; inconclusive = small, poorly fitted or top-dose-only effect, or effect the other way; inactive = no such curve, though single readings can be large or run the other way.
Each molecule was assayed against Cytochrome P450 2C9 (Homo sapiens) (UniProt P11712) (assay: Cytochrome panel assay with activity outcomes). Conditions: recombinant CYP, pro-luciferin dealkylation, luminescence, p450-cyp2c9; series mostly up to 57.1 µM; activity, negative = inhibition: at the top concentration.
Sequence of Cytochrome P450 2C9 (Homo sapiens) (P11712 whole entry, looked up): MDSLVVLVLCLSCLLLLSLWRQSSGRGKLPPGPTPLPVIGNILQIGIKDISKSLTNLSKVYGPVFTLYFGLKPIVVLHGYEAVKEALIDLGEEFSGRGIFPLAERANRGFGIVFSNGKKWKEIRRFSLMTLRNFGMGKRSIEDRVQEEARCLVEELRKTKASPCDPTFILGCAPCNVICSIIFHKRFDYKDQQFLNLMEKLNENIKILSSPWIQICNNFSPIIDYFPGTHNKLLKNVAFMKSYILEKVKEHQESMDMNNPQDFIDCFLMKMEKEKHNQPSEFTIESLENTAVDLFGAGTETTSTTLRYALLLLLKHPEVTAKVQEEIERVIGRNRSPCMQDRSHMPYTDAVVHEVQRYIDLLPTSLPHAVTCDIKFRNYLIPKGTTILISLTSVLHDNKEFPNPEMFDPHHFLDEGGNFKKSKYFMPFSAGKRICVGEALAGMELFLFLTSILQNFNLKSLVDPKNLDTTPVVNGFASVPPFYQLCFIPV
CC(CC(=O)Nc1ccc(Cl)c([N+](=O)[O-])c1)c1ccccc1 (stereo not drawn) was tested, and the AC50 was 14.1 µM (active). In the case of CCCCOc1ccc(C(=O)NCc2ccco2)cc1, the AC50 was 10 µM (active). For Cc1ccc(NNS(=O)(=O)c2ccc(C)cc2)cc1, the AC50 was 8.91 µM (active). c1csc(CNc2ccnc(-c3ccoc3)n2)c1 showed an activity, negative = inhibition of -25.1% [at 2.29 µM]. NS(=O)(=O)c1cc2c(cc1Cl)N[C@@H](C(Cl)Cl)NS2(=O)=O was tested, and the “activity, negative = inhibition” value was 15% [at 25.6 µM]. Molecule Cc1cnc(CNc2ncncc2-c2c(C)noc2C)cn1 has an activity, negative = inhibition of 17.1% [at 2.29 µM]. In the case of CC1(C(=O)CSc2nc3ccccc3s2)CCC(=O)O1 (stereo not drawn), the “activity, negative = inhibition” value was -21.7%. With Cc1ccccc1C(=O)N1CCN(c2ccc([N+](=O)[O-])c(NCc3ccco3)c2)CC1 the AC50 was 2.24 µM (active). Work on c1csc(CNc2ncnc3ccc(-c4ccoc4)cc23)c1 yielded an activity, negative = inhibition of 0.0121% [at 2.29 µM]. For COCCNc1ncnc2ccc(-c3ccccc3CN(C)C)cc12, the activity, negative = inhibition was 25.7% [at 2.29 µM]. O=C(Nc1ccccc1)N1CCC2(CC1)CCN(C(=O)c1csnn1)CC2 was tested, and the “activity, negative = inhibition” value was -13.4%. In the case of COc1ccccc1CN1CC2(CCN(S(C)(=O)=O)CC2)C1, the “activity, negative = inhibition” value was 17.2%. With CN(C)[C@H]1C(=O)C(C(=O)NCN2CCCC2)=C(O)[C@]2(O)C(=O)C3=C(O)c4c(O)cccc4[C@](C)(O)[C@H]3C[C@H]12 the activity, negative = inhibition was -10.5% [at 11.4 µM]. COc1ccc(CNc2ncnc3ccc(-c4c(C)noc4C)cc23)c(OC)c1 showed an activity, negative = inhibition of -23.3% [at 2.29 µM]. In the case of O=C(CC1C(=O)N(c2ccc(Cl)cc2)C(=S)N1CCc1ccncc1)Nc1ccc(F)cc1 (stereo not drawn), the AC50 was 0.0631 µM (active). With CCCn1c(N)[n+](CC(=O)c2ccco2)c2ccccc21 the “activity, negative = inhibition” value was -34%. With COc1ccc(CCNC(=O)c2nnn(CC(=O)Nc3ccccc3C)c2N)cc1OC the AC50 was 15.8 µM (active). CCCC[C@@H]1C[C@H]1C(NC(=O)c1cccnc1)c1ccc(Cl)cc1 (stereo partly drawn) was tested, and the AC50 was 12.6 µM (active). For CC(=O)/C(=N\N=C(N)N)c1ccccc1, the activity, negative = inhibition was 11.7% [at 11.4 µM]. For COc1cccc(C(=O)Nc2nc3c(s2)CN(C)CC3)c1, the “activity, negative = inhibition” value was -22.5%. With C=C1CC[C@H](O)C/C1=C/C=C1\CCC[C@]2(C)[C@H]1CC[C@H]2[C@@H](C)/C=C\[C@@H](C)C(C)C the “activity, negative = inhibition” value was -8.1% [at 25.6 µM]. With CO/N=C(\C(=O)N[C@@H]1C(=O)N2C(C(=O)O)=C(COC(N)=O)CS[C@@H]12)c1ccco1 the activity, negative = inhibition was -0.22% [at 25.6 µM]. In the case of COC(=O)[C@H](C)NC(=O)C/C=C\[C@@H](C)[C@H]1C=C[C@H](O)[C@@H](CO)O1, the “activity, negative = inhibition” value was -20.2% [at 11.4 µM]. Molecule O=C(Oc1ccc2c(c1)CN(Cc1ccccc1)CO2)c1ccccc1 has an activity, negative = inhibition of -0.387% [at 11.4 µM]. Work on CO[C@H]1COC(=O)[C@@H](C)COC(=O)[C@@H](Cc2ccccc2)NC(=O)C/C=C\[C@H]1C yielded an activity, negative = inhibition of 5.22% [at 11.4 µM]. O=C1C=C[C@@H](O)[C@H]2[C@@H]3C(=O)N(c4cccc(Oc5ccccc5)c4)C(=O)[C@@H]3CC[C@H]12 showed an activity, negative = inhibition of -24.8% [at 11.4 µM]. COc1ncc2nc(-c3ccccc3)c(=O)n(C)c2n1 was tested, and the “activity, negative = inhibition” value was -14.7%. In the case of C[N+]1(C)CCC[C@@H](OC(=O)C(O)(c2ccccc2)c2ccccc2)C1, the “activity, negative = inhibition” value was 4.11% [at 25.6 µM]. O=C1C(SCCO)=C(SCCO)C(=O)c2ccccc21 was tested, and the AC50 was 5.01 µM (active). Work on NC(N)=NC(N)=Nc1ccc(S(=O)(=O)O)cc1 yielded an activity, negative = inhibition of 21.1% [at 11.4 µM]. Work on NCCc1ccn[nH]1 yielded an activity, negative = inhibition of 9.32% [at 25.6 µM]. In the case of CN=C(NC#N)Nc1ccc(C2=NNC(=O)C[C@@H]2C)cc1, the “activity, negative = inhibition” value was -11.9%. With O=S(=O)(c1ccccc1S(=O)(=O)N1CCCCC1)N1CCCCC1 the AC50 was 28.2 µM (active). With CC(NC(=O)c1cccc(F)c1)C(c1cccs1)N1CCN(C)CC1 (stereo not drawn) the “activity, negative = inhibition” value was -13%. With CCOC(=O)c1ccccc1Oc1c(F)c(F)nc(NCCO)c1F the AC50 was 6.31 µM (active). For Cn1cc(C(=O)OCC2CCN(CCNS(C)(=O)=O)CC2)c2ccccc21, the “activity, negative = inhibition” value was 3.8%. For COc1ccc(NC(=O)N2CCCC3(CCN(C(=O)c4ccco4)CC3)C2)cc1, the “activity, negative = inhibition” value was -29.7%. In the case of CCOC(=O)N1CCN(C(=O)C(C)SCc2ccccc2)CC1 (stereo not drawn), the AC50 was 3.55 µM (active). With COc1cc([C@H](O)CO)ccc1O the “activity, negative = inhibition” value was 4.28%. With CCOC(=O)C[n+]1c(C)sc2ccc(OC)cc21 the AC50 was 14.1 µM (active). In the case of COC(=O)C1=C(C)Nc2ncnn2C1c1cccnc1 (stereo not drawn), the “activity, negative = inhibition” value was -28.3%. In the case of CS(=O)(=O)Nc1cccc(-c2ccc3ncnc(N4CCNCC4)c3c2)c1, the “activity, negative = inhibition” value was -12.1% [at 2.29 µM]. For Cc1ccc(/C=N/NC(=O)Cn2nccc2C)o1, the “activity, negative = inhibition” value was -17.9%. In the case of O=C(c1ccco1)N1CCC[C@@]2(CCN(c3cccc(-c4ccccc4)c3)C2)C1, the AC50 was 5.01 µM (active). CC(=O)OC[C@H]1O[C@@H](O/N=C(\C)CCN2CCCCc3nc(C)c(C)cc32)[C@H](OC(C)=O)[C@@H](OC(C)=O)[C@H]1OC(C)=O was tested, and the “activity, negative = inhibition” value was 23.5% [at 11.4 µM]. Work on COc1ccccc1-c1nc(NCc2cnc(C)cn2)c2ccccc2n1 yielded an activity, negative = inhibition of 16.4% [at 2.29 µM]. With COCCCN=CC1=C(O)CC(C)(C)CC1=O the “activity, negative = inhibition” value was -24.3%. N/C(=N\c1nc2ccccc2o1)NC(=O)c1ccccc1F was tested, and the AC50 was 12.6 µM (active). In the case of NC1=C2NC=N[C@@H]2N(C/C=C\c2ccccc2)C=N1, the activity, negative = inhibition was 1.29% [at 11.4 µM]. NCCNCC1CCNCC1 was tested, and the activity, negative = inhibition was 9.94% [at 11.4 µM]. Cc1ccc(S(=O)(=O)N[C@H](C(=O)Oc2ccc3c(C(F)(F)F)cc(=O)oc3c2)c2ccccc2)cc1 was tested, and the AC50 was 10 µM (active). Work on CCN=C(N)CSS(=O)(=O)O yielded an activity, negative = inhibition of -1.49% [at 11.4 µM]. With N=C(N)SCCSC(=N)N the activity, negative = inhibition was -1.93% [at 11.4 µM]. For Cc1cc(/C=N/n2cnnc2)c(C)n1-c1ccc(OCc2ccccc2F)cc1, the AC50 was 4.47 µM (active). With Cc1c(CCO)c(=O)n(C)n1C(=O)c1ccc(F)cc1 the “activity, negative = inhibition” value was 55%. Molecule CN(C)CCOC(=O)[C@@H](c1ccccc1)C1(O)CCCC1 has an activity, negative = inhibition of 0.789% [at 25.6 µM]. CC(=O)c1ccc(NC(=O)C2(c3ccccc3)CCOCC2)cc1 was tested, and the AC50 was 5.01 µM (active). In the case of Cc1cc(N2CCOCC2)ccc1/C=C1\SC(=O)N(C(C)C)C1=O, the AC50 was 31.6 µM (active). CC/C=C\CC[C@H](O)C1=CCCCC1=O showed an activity, negative = inhibition of -1.13% [at 11.4 µM]. For O=[N+]([O-])c1ccccc1N/N=C/c1c[nH]c2ccccc12, the AC50 was 7.94 µM (active). For c1ccc(CCc2nc(-c3ccccc3)no2)cc1, the “activity, negative = inhibition” value was -12.7%. Molecule CCN(CC)CCc1nc(-c2ccccc2)no1 has an activity, negative = inhibition of -0.446% [at 25.6 µM]. In the case of N[C@@H](CSS(=O)(=O)O)C(=O)O, the AC50 was 12.6 µM (active). CCC(Sc1nc2cc3c(cc2c(=O)n1Cc1ccco1)OCO3)C(=O)Nc1ccccc1OC (stereo not drawn) was tested, and the AC50 was 0.631 µM (active). COc1ccc(-n2c(=O)c(C)nc3cnc(N(C)C)nc32)cc1 was tested, and the “activity, negative = inhibition” value was 6.2%. With CCNc1ncc2nc(CCc3ccccc3)c(=O)n(Cc3cccc(OC)c3)c2n1 the “activity, negative = inhibition” value was -28.8%. For CC(=O)Nc1nnc(SCc2ccc(F)cc2)s1, the “activity, negative = inhibition” value was -26.3%. Cc1ccc(/C(C#N)=C/c2cccc([N+](=O)[O-])c2)cc1 was tested, and the activity, negative = inhibition was -10.5% [at 11.4 µM]. With O=C(O)CSSCC(=O)O the activity, negative = inhibition was 22.5% [at 11.4 µM]. With Cc1ccc(N2C(=O)CC(c3ccsc3)C3=C2CC(C)(C)CC3=O)cc1 (stereo not drawn) the AC50 was 3.98 µM (active). With COc1ccccc1-c1ccc2ncnc(NCc3cccnc3)c2c1 the activity, negative = inhibition was -19.3% [at 2.29 µM]. For CC(=O)NC(Cc1ccc(F)cc1)C(=O)O (stereo not drawn), the “activity, negative = inhibition” value was 7.48%. COC(=O)N1CCC2(CC1)CN(c1ccccc1)C2 was tested, and the “activity, negative = inhibition” value was -14%. For COc1cc(C(=O)N2CCC(NC(=O)C(Cc3ccc(C(C)C)cc3)NC(C)=O)CC2)cc(OC)c1OC (stereo not drawn), the “activity, negative = inhibition” value was -6.93%. For O=C(NCc1cccnc1)c1sc2cc(Cl)ccc2c1Cl, the AC50 was 10 µM (active). COC(=O)C1(CC(C)C)C=C2C(=C(c3ccccc3)C(=O)C2C)CN1 (stereo not drawn) was tested, and the AC50 was 10 µM (active). In the case of COc1ccc(-c2cc(CNC(C)=O)on2)cc1, the “activity, negative = inhibition” value was -18.3%. CCCC1C(=O)N(c2ccccc2)C1c1ccccc1 (stereo not drawn) was tested, and the AC50 was 10 µM (active). Work on C[C@@]12C[C@H](O)[C@@H]3[C@H](CCC4=CC(=O)CC[C@]43C)[C@H]1CC[C@@H]2c1csc(N)n1 yielded an activity, negative = inhibition of 0.854% [at 11.4 µM]. For CCOc1ccc(/C(O)=C2/C(=O)C(=O)N(CCOCCO)C2c2cccnc2)cc1 (stereo not drawn), the “activity, negative = inhibition” value was -25.7%. CSc1nsc(SC)c1NC(=O)OCc1ccccc1 was tested, and the AC50 was 10 µM (active). c1ccc(Nc2ncncc2-c2ccc3c(c2)OCO3)cc1 was tested, and the activity, negative = inhibition was -20.1% [at 2.29 µM]. For N#Cc1ccc(CN2CC3(CCN(C(=O)c4cccc(F)c4)CC3)C2)cc1, the “activity, negative = inhibition” value was 2.69%. Cc1cc(C)n(-c2nc3ccccc3c(=O)n2OCc2ccc(Cl)cc2)n1 was tested, and the AC50 was 5.62 µM (active). In the case of Cc1sc(NC(=O)c2ccco2)c(C(c2ccncc2)N2CCOCC2)c1C (stereo not drawn), the AC50 was 2.24 µM (active). In the case of Clc1ccc2oc(-c3cccnc3)nc2c1, the “activity, negative = inhibition” value was -12.4%. With COc1ccc(CNc2ccnc(-c3ccccc3CN(C)C)n2)c(OC)c1 the “activity, negative = inhibition” value was 10.2% [at 2.29 µM]. For O=C(OCc1ccc(Cl)cc1)c1ccccc1C(=O)c1ccccc1, the AC50 was 4.47 µM (active). In the case of COc1ccc(-c2ccc(/C=C3\C(=O)N(c4ccccc4)N=C3c3ccccc3)o2)c([N+](=O)[O-])c1, the AC50 was 2.51 µM (active). With COc1n[nH]c2nncnc12 the “activity, negative = inhibition” value was 1.34%. COc1ccccc1NC(=O)c1nc[nH]c1C(=O)Nc1ccccc1OC was tested, and the “activity, negative = inhibition” value was -16.4%. CC(C)n1nnnc1SCC(=O)NCCc1ccccc1 was tested, and the AC50 was 15.8 µM (active). CC(C)[C@](N)(C(=O)O)c1ccccc1 showed an activity, negative = inhibition of -6.77% [at 11.4 µM].

From PubChem BioAssay AID1851 (National Center for Advancing Translational Sciences (NCATS), 2009)
% is set by controls: 0 for no effect and ±100 for the full control effect.
